The list is not random: actives were taken first. Their share in the collection is about 5.9%.
TrxR1 substrate – rat thioredoxin reductase 1 substrate activity; Potency, µM (titrated, usually from 114 µM), inactives show top-dose activity change, negative = substrate turnover; O89049; 390,000 tested, 0.01% active; purified TrxR1 substrate turnover, NADPH consumption readout; also: potency is read from the fitted curve at half-maximal effect; nearly all actives have a fitted effect of over 50% in size
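Rat TrxR1, dispensed at 90 nM, was prereduced with 400 uM NADPH (final) for 5 min at ~22 deg C, then incubated with compound 15 min before 400 uM selenite. A first-read NADPH fluorescence drop versus no-compound background flagged substrates.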
GALK inhibitor – blocks human galactokinase activity; P51570; Purified GALK, Kinase-Glo residual ATP luminescence; Potency, µM (doses to about 57.5 µM), inactives show top-dose activity change, negative = inhibition, most hits filed as inhibitors; 270,000 tested, 0.007% active; AID 1868; also: potency is read from the fitted curve at half-maximal effect
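GALK at 5 nM final was combined with compound, 35 uM ATP and 100 uM galactose in HEPES pH8.0 with MgCl2 and DTT. The reaction ran one hour at room temperature before luminescent ATP detection.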
Coupling enz – counter-screen for Giardia aldolase inhibitors: coupling enzyme system; coupling enzyme system counterscreen, AmpLite Red fluorescence; activity change, negative = inhibition, % at 58.2 µM, hits read low; 290,000 tested, 0.67% active; AID 2472; in the data active = activity change below about -30%
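Activity here indicates interference with the coupling reaction, not aldolase inhibition. Compounds at 57.5 uM final met coupling enzymes for 10 min at RT; substrate and AmpLite Red detection followed, with a 525/598 nm fluorescence read after 20 min.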
RORg inh – ROR gamma (mouse) transcription inhibition. P51450. Potency, µM (titrated, usually from 53.6 µM), inactives show top-dose activity change, negative = inhibition, actives largely listed as inhibitors. 310,000 tested, 5.4% active. Drosophila S2 Gal4-RORgamma UAS-luciferase reporter, 20 h; also: potency is read from the fitted curve at half-maximal effect; nearly all actives have a fitted effect of over 60% in size
Target sequence (P51450 whole entry, looked up, the tested form may be a part): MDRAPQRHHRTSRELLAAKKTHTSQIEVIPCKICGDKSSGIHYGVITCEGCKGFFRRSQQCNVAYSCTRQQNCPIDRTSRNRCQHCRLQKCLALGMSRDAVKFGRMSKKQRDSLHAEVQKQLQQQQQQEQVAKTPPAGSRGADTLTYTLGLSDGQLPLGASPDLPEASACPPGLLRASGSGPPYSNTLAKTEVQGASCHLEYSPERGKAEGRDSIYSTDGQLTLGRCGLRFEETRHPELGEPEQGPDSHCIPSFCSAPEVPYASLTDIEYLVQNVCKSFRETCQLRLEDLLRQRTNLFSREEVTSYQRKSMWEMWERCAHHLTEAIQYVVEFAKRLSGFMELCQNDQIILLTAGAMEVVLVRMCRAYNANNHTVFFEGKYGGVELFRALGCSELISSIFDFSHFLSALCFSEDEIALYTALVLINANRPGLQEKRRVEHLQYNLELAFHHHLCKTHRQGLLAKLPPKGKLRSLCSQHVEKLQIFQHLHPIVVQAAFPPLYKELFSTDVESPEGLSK
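Compounds are pin-transferred onto Drosophila Schneider cells expressing a copper-inducible Gal4–ROR gamma transactivation domain fusion. After 1 hr, copper sulfate is added to 700 uM final; luciferase is read 20 hr later.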
VP16 counter – counter-screen for ROR gamma inhibitors: Gal4-VP16 reporter. Drosophila S2 Gal4-VP16 UAS-luciferase, luminescence, 20 h. Potency, µM (highest dose often 53.6 µM), inactives show at the top dose activity, negative = inhibition, hits mostly inhibitors. 310,000 tested, 3.5% active. AID 2546;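 also: Gal4-VP16 expression switched on by copper sulfate through the metallothionein promoter; potency is read from the fitted curve at half-maximal effect; nearly all actives have a fitted effect of over 50% in size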
TrxR1 inh – rat TrxR1 inhibition | Potency, µM (highest dose often 114 µM), for the others: at the top dose activity change, negative = inhibition, actives largely listed as inhibitors | recombinant rTrxR1, NADPH fluorescence consumption, selenite substrate | 390,000 tested, 1% active; also: potency is read from the fitted curve at half-maximal effect; nearly all actives have a fitted effect of over 65% in size
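Rat TrxR1 (90 nM in the dispensed reagent) was pre-reduced with 400 uM NADPH for 5 min at room temperature, then incubated with compound for 15 min. After 400 uM selenite was added, NADPH fluorescence (Ex 340/Em 450 nm) was followed for 8 min.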
* hit, by the source's call; u = inconclusive; x = not tested or not shown; [ ] = another dose, or the depositor's remark. Unless noted, calls follow the shape of the dose curve; as a rule, active = well fitted curve in the direction sought with a large enough effect; inconclusive = small, poorly fitted or top-dose-only effect, or another doubt; inactive = no such curve, though single readings can be large; an effect the other way counts as inactive or inconclusive. % is scaled to controls: 0 for no effect and ±100 for the full control effect.

SMILES	TrxR1 substrate	GALK inhibitor	Coupling enz	RORg inh	VP16 counter	TrxR1 inh
COCCCNC(=S)N1CCN(C(c2ccccc2)c2ccccc2)CC1	-3%	-2%	1	16µM*	u	5%
COC1=C(Nc2ccccc2)C(=O)c2ccccc2C1=O	3%[57.1 µM]	3%	-33*	8%	-2%	13%[57.1 µM]
COc1cccc(C(=O)Nc2nc3c(s2)CN(C)CC3)c1	12%[57.1 µM]	-1%	x	15%	13µM*	18%[57.1 µM]
COC(=O)c1ccc(C(=O)Nc2ccc3nc(-c4ccncc4)[nH]c3c2)cc1	0%	-3%	-5	-24%	-2%	19%
COCCCn1c(=O)/c(=C\c2ccccc2OC(F)F)s/c1=C(/C#N)C(=O)N1CCOCC1	10%[57.1 µM]	1%	0	3%	29%	28%[57.1 µM]
O=C(N/C(=C\c1ccco1)C(=O)N1CCCC1CO)c1ccccc1 (stereo unspecified)	-15%	6%	2	19%	0%	40µM*
CC(C)C1Cc2ccccc2-c2[nH]c(=S)[nH]c(=O)c21 (stereo unspecified)	12%[57.1 µM]	x	x	x	x	-3%[57.1 µM]
Cc1[nH][nH]c(=O)c1C(c1c(C)[nH][nH]c1=O)c1cn(Cc2ccc(F)cc2)c2ccccc12	u	-4%	-47*	u	-19%	u
CC1(OC(=O)C2CCCC2)C(=O)C=C2C=C(c3ccsc3)N(C3CCCCC3)C=C2C1=O (stereo unspecified)	2%[57.1 µM]	-2%	-18	0%	-10%	16%[57.1 µM]
CCOc1ccc2nc(SCC(=O)c3ccccc3)sc2c1	6%	0%	-9	u	u	6%
CN(Cc1ccccc1)S(=O)(=O)c1ccc(C(=O)Nc2nnc(C3CC3)o2)cc1	-6%	-5%	6	0.28µM*	0.56µM*	-11%
O=C(Nc1ccc(F)cc1)c1cccnc1N1CCCCC1	-2%	0%	5	-5%	-3%	22%
COc1ccc(-n2c(COc3ccc(C)cc3)n[nH]c2=S)cc1	8%	5%	2	5.6µM*	7.1µM*	-3%
Cc1ccc(C(=O)N/N=C\C=C\c2ccc(Br)cc2)cn1	17%	0%	4	0.56µM*	2.2µM*	10%
CCOC(=O)c1cccc(NC(=O)CCS(=O)(=O)c2cccs2)c1	-4%	-2%	-1	u	-2%	22µM*
CCOC(=O)[C@@H]1[C@H]2COc3cc(OC)ccc3[C@@H]2N2C(=O)N(c3cccc(F)c3)C(=O)[C@@]12C	13%	x	2	10µM*	0%	30%
CCCOc1ccc(C(=O)C(CN2CCOCC2)c2ccccc2)cc1 (stereo unspecified)	-2%	-3%	-2	13µM*	u	13%
O=S(=O)(c1ccc(Cl)nc1)N1CCCc2ccccc21	-4%	-1%	-33*	11%	-19%	-4%
O=C(O)CC(NC(=O)C(c1ccccc1)c1ccccc1)c1ccc(F)cc1 (stereo unspecified)	0%	-1%	8	5%	-10%	21%
CCC(=O)NC(c1ccc(C)cc1)c1cc(Cl)c2cccnc2c1O (stereo unspecified)	-3%	x	x	x	x	-6%
COc1ccccc1CNc1nc(=S)[nH]c2cc(OC)c(OC)cc12	4%	2%	-1	-64%	u	-11%
COc1ccc(CNC(=S)Nc2cc(OC)ccc2OC)cc1	-11%	2%	0	18µM*	u	-23%
COc1ccc(C(=O)CN2C(=O)COc3ccccc32)cc1	-8%	-1%	2	42%	6%	2%
S=C(Nc1ccccc1)Nc1ccc2cn[nH]c2c1	6%	-1%	-39*	15%	-13%	-22%
CCOc1ccc(CCNC(=O)c2ccc3c(Cl)c4c(nc3c2)CCCC4)cc1	-1%	x	x	x	x	25%
SMILES	TrxR1 substrate	GALK inhibitor	Coupling enz	RORg inh	VP16 counter	TrxR1 inh
CCn1cc2nc(SCc3ccc(F)cc3)n(CCc3ccccc3)c(=O)c2n1	1%[57.1 µM]	x	x	x	x	20%[57.1 µM]
Oc1ccc(C=Nc2cccc3ccccc23)c(O)c1	79%	-5%	-35*	-40%	-9%	-13%
O=C(NNC(=O)c1ccccc1OCc1ccccc1)c1ccccc1O	-3%	0%	x	6.3µM*	11µM*	2%
CCCCCCOc1ccc(N2C(=O)CC(NCc3ccc(S(N)(=O)=O)cc3)C2=O)cc1 (stereo unspecified)	-7%	1%	0	-1%	-6%	11%
CCCNC(=S)Nc1ccc(Oc2ccccc2)cc1	1%	-6%	5	13µM*	11µM*	8%
COc1ccc(Cl)cc1/C=N/NC(=O)c1c(-c2ccccc2)noc1C	6%	1%	x	u	-14%	35%
COc1ccc(CCNC(=O)CSc2cccc3cccnc23)cc1OC	-7%	-2%	0	1µM*	0%	-4%
O=C(O)c1ccc(/C=N/NC(=O)c2cc(-c3cccs3)nc3ccccc23)cc1	67%	-4%	3	19%	-9%	u
CCOC(=O)COc1ccc(C)cc1C(=O)c1ccn2nc(-c3ccc(Cl)cc3)cc2n1	13%[11.4 µM]	x	x	x	x	13%
Cc1csc(NC(=O)/C=C/c2ccco2)n1	-13%	0%	-1	u	u	u
Cc1c(C)c2c(OCC(=O)N3CCC(C(=O)NCC(C)C)CC3)cc3c(c2oc1=O)CCC(C)(C)O3	188%	9%	0	1%	-6%	-5%
COc1ccc(N2CCc3c(C)nc4c(OC)cccc4c32)cc1	5%[11.4 µM]	0%	0	20µM*	-7%	19%[11.4 µM]
Cc1ccc(C(C(=O)NC2CCCC2)N(Cc2ccc(F)cc2)C(=O)c2snc(C(N)=O)c2N)o1 (stereo unspecified)	13%	1%	1	45%	-10%	14%
COc1ccccc1Nc1ccc(N)cc1	-1%[57.1 µM]	5%	-6	-6%	7%	11%[57.1 µM]
COc1cccc(-n2c(=O)c3sccc3n(Cc3cc(=O)n4cc(Cl)ccc4n3)c2=O)c1	11%	x	x	x	x	6%
O=C(CSc1nc(-c2cccs2)nc2ccccc12)NC1CCS(=O)(=O)C1 (stereo unspecified)	-20%	x	x	x	x	0%
O=C(c1cc2cc(Cl)ccc2oc1=O)N1CCN(c2ccccn2)CC1	4%	2%	-4	16%[1.91 µM]	-4%	1%
COc1ccc(-c2nc(CS(=O)CC(=O)NCc3ccc(C)cc3)c(C)o2)cc1OC (stereo unspecified)	9%	-3%	2	-19%	4%	50µM*
CCOC(=O)c1c(-c2ccccc2)csc1NC(=S)NC	5%	0%	-1	u	1µM*	5%
C[C@@H](NC(=O)c1nc[nH]c1C(=O)NCC(=O)OC(C)(C)C)c1ccccc1	7%[57.1 µM]	x	1	10µM*	u	16%[57.1 µM]
CCN(CC)c1ccc(/C=C2\C(=O)c3ccc(C(=O)O)cc3C2=O)cc1	-16%	0%	0	11µM*	10µM*	u
COc1cc(C2NC(=O)NC(c3ccccc3)=C2C(C)=O)ccc1OCC#N (stereo unspecified)	2%	1%	3	21%	-13%	-1%

Screening results deposited in PubChem BioAssay by National Center for Advancing Translational Sciences (NCATS).
